# Test results from the supplement of paper PMC8728848.
# This is one part of a sample in which the strongest signals are shown more often than they occur.
# Legend:
# Experiment in all cases: glycan array binding signal (z-score within array); higher = stronger binding
# Conditions in all cases: glycan notation: IUPAC condensed, linker removed
# [1] = molecular target: Fuc(a1-2)Gal(b1-3)GlcNAc
# Outline: (§1)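 The Consortium for Functional Glycomics database supplied 3228 glycan arrays, of which those lacking an available protein sequence were dropped. The binding signal, a within-array Z-score, was averaged across arrays of the same protein sequence and across linkers. Negative scores can be read as non-binding.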
# [2] = molecular target: Fuc(a1-2)Gal(b1-3)[Fuc(a1-4)]GlcNAc(b1-3)[Gal(b1-4)GlcNAc(b1-6)]Gal(b1-4)Glc
# Outline: as §1
# [3] = molecular target: Fuc(a1-2)Gal(b1-4)GlcNAc(b1-6)GalNAc
# Outline: as §1
# [4] = molecular target: Fuc(a1-2)Gal(b1-4)[Fuc(a1-3)]GlcNAc
# Outline: as §1
# [5] = molecular target: Fuc(a1-2)Gal(b1-4)[Fuc(a1-3)]GlcNAc(b1-2)Man(a1-3)[Fuc(a1-2)Gal(b1-4)[Fuc(a1-3)]GlcNAc(b1-2)Man(a1-6)]Man(b1-4)GlcNAc(b1-4)[Fuc(a1-6)]GlcNAc
# Outline: as §1
# [6] = molecular target: Fuc(a1-2)Gal(b1-4)[Fuc(a1-3)]GlcNAc(b1-3)Gal(b1-4)[Fuc(a1-3)]GlcNAc
# Outline: as §1
# [7] = molecular target: Fuc(a1-2)Gal3S(b1-4)GlcNAc
# Outline: as §1
# [8] = molecular target: Fuc(a1-2)[Gal(a1-3)]Gal
# Outline: as §1
# [9] = molecular target: Fuc(a1-2)[Gal(a1-3)]Gal(b1-4)GlcNAc(b1-2)Man(a1-3)[Fuc(a1-2)[Gal(a1-3)]Gal(b1-4)GlcNAc(b1-2)Man(a1-6)]Man(b1-4)GlcNAc(b1-4)[Fuc(a1-6)]GlcNAc
# Outline: as §1
# [10] = molecular target: Fuc(a1-2)[GalNAc(a1-3)]Gal(b1-3)GalNAc(b1-3)Gal(a1-4)Gal(b1-4)Glc
# Outline: as §1
# [11] = molecular target: Fuc(a1-2)[GalNAc(a1-3)]Gal(b1-3)GlcNAc(b1-2)Man(a1-3)[Fuc(a1-2)[GalNAc(a1-3)]Gal(b1-3)GlcNAc(b1-2)Man(a1-6)]Man(b1-4)GlcNAc(b1-4)[Fuc(a1-6)]GlcNAc
# Outline: as §1
# [12] = molecular target: Fuc(a1-2)[GalNAc(a1-3)]Gal(b1-4)[Fuc(a1-3)]GlcNAc
# Outline: as §1
# [13] = molecular target: Fuc(a1-2)[GalNAc(a1-3)]Gal(b1-4)[Fuc(a1-3)]GlcNAc(b1-3)GalNAc
# Outline: as §1
# [14] = molecular target: Fuc(a1-3)[GalNAc(b1-4)]GlcNAc6S
# Outline: as §1
# [15] = molecular target: Gal(a1-3)Gal(b1-4)Glc
# Outline: as §1
# [16] = molecular target: Gal(a1-3)GalNAc
# Outline: as §1
# [17] = molecular target: Gal(a1-3)[Gal(a1-4)]Gal(b1-4)GlcNAc
# Outline: as §1
# [18] = molecular target: Gal(a1-4)Gal(b1-4)Glc
# Outline: as §1
# [19] = molecular target: Gal(a1-4)Gal(b1-4)GlcNAc(b1-3)Gal(b1-4)Glc
# Outline: as §1
# [20] = molecular target: Gal(b1-3)GlcNAc
# Outline: as §1
# [21] = molecular target: Gal(b1-3)[Fuc(a1-4)]GlcNAc(b1-3)Gal(b1-3)[Fuc(a1-4)]GlcNAc
# Outline: as §1
# [22] = molecular target: Gal(b1-4)GlcNAc(a1-6)Gal(b1-4)GlcNAc
# Outline: as §1
# [23] = molecular target: Gal(b1-4)GlcNAc(b1-2)Man(a1-3)[Gal(b1-4)GlcNAc(b1-2)Man(a1-6)]Man(b1-4)GlcNAc(b1-4)GlcNAc
# Outline: as §1
# [24] = molecular target: Gal(b1-4)GlcNAc(b1-2)[Gal(b1-4)GlcNAc(b1-6)]Man(a1-6)[GlcNAc(b1-4)][Gal(b1-4)GlcNAc(b1-2)[Gal(b1-4)GlcNAc(b1-4)]Man(a1-3)]Man(b1-4)GlcNAc(b1-4)[Fuc(a1-6)]GlcNAc
# Outline: as §1
# [25] = molecular target: Gal(b1-4)GlcNAc(b1-3)Gal(b1-3)GlcNAc
# Outline: as §1
# [26] = molecular target: Gal(b1-4)GlcNAc(b1-3)Gal(b1-4)GlcNAc(b1-2)[Gal(b1-4)GlcNAc(b1-3)Gal(b1-4)GlcNAc(b1-6)]Man(a1-6)[Gal(b1-4)GlcNAc(b1-3)Gal(b1-4)GlcNAc(b1-2)Man(a1-3)]Man(b1-4)GlcNAc(b1-4)[Fuc(a1-6)]GlcNAc
# Outline: as §1
# [27] = molecular target: Gal6S(b1-4)Glc
# Outline: as §1
# [28] = molecular target: GalNAc(a1-3)GalNAc(b1-3)Gal(a1-4)Gal(b1-4)Glc
# Outline: as §1
# [29] = molecular target: GalNAc(b1-3)Gal(a1-4)Gal(b1-4)GlcNAc
# Outline: as §1
# [30] = molecular target: GalNAc(b1-3)Gal(a1-6)Gal(b1-4)Glc
# Outline: as §1
# [31] = molecular target: GalNAc(b1-3)GlcNAc
# Outline: as §1
# [32] = molecular target: GalNAc(b1-4)GlcNAc
# Outline: as §1
# [33] = molecular target: GalNAc4S6S(b1-4)GlcNAc
# Outline: as §1
# [34] = molecular target: GlcA(b1-3)Gal
# Outline: as §1
# [35] = molecular target: GlcA(b1-6)Gal
# Outline: as §1
# [36] = molecular target: GlcNAc(a1-4)Gal(b1-4)GlcNAc(b1-3)Gal(b1-4)Glc
# Outline: as §1
# [37] = molecular target: GlcNAc(a1-4)Gal(b1-4)GlcNAc(b1-3)Gal(b1-4)[Fuc(a1-3)]GlcNAc(b1-3)Gal(b1-4)[Fuc(a1-3)]GlcNAc
# Outline: as §1
# [38] = molecular target: GlcNAc(b1-3)Gal(b1-4)GlcNAc
# Outline: as §1
# [39] = molecular target: GlcNAc(b1-3)Gal(b1-4)GlcNAc(b1-2)[GlcNAc(b1-3)Gal(b1-4)GlcNAc(b1-6)]Man(a1-6)[GlcNAc(b1-3)Gal(b1-4)GlcNAc(b1-2)Man(a1-3)]Man(b1-4)GlcNAc(b1-4)GlcNAc
# Outline: as §1
# [40] = molecular target: Man(a1-2)Man(a1-6)[Man(a1-3)]Man(a1-6)[Man(a1-2)Man(a1-2)Man(a1-3)]Man
# Outline: as §1
# [41] = molecular target: Neu5Ac(a2-3)Gal(b1-3)GlcNAc(b1-3)Gal(b1-3)GlcNAc
# Outline: as §1
# [42] = molecular target: Neu5Ac(a2-3)Gal(b1-3)[Fuc(a1-4)]GlcNAc
# Outline: as §1
# [43] = molecular target: Neu5Ac(a2-3)Gal(b1-4)GlcNAc(b1-2)Man(a1-3)[Neu5Ac(a2-6)Gal(b1-4)GlcNAc(b1-2)Man(a1-6)]Man(b1-4)GlcNAc(b1-4)GlcNAc
# Outline: as §1
# [44] = molecular target: Neu5Ac(a2-3)Gal(b1-4)GlcNAc(b1-3)Gal(b1-4)GlcNAc(b1-6)[Gal(b1-3)]GalNAc
# Outline: as §1
# [45] = molecular target: Neu5Ac(a2-3)Gal(b1-4)[Fuc(a1-3)]GlcNAc(b1-3)Gal
# Outline: as §1
# [46] = molecular target: Neu5Ac(a2-3)Gal(b1-4)[Fuc(a1-3)]GlcNAc6S
# Outline: as §1
# [47] = molecular target: Neu5Ac(a2-6)Gal(b1-4)GlcNAc(b1-2)[Neu5Ac(a2-6)Gal(b1-4)GlcNAc(b1-4)]Man(a1-3)[GlcNAc(b1-4)][Neu5Ac(a2-6)Gal(b1-4)GlcNAc(b1-2)[Neu5Ac(a2-6)Gal(b1-4)GlcNAc(b1-6)]Man(a1-6)]Man(b1-4)GlcNAc(b1-4)GlcNAc
# Outline: as §1
# [48] = molecular target: Neu5Ac(a2-6)Gal(b1-4)GlcNAc(b1-3)Gal(b1-4)GlcNAc(b1-3)Gal(b1-4)GlcNAc(b1-2)Man(a1-3)[Neu5Ac(a2-6)Gal(b1-4)GlcNAc(b1-3)Gal(b1-4)GlcNAc(b1-3)Gal(b1-4)GlcNAc(b1-2)Man(a1-6)]GalNAc
# Outline: as §1
# [49] = molecular target: Neu5Gc(a2-8)Neu5Gc(a2-3)Gal(b1-4)GlcNAc(b1-3)Gal(b1-4)GlcNAc
# Outline: as §1
# [50] = molecular target: Neu5Ac(a2-3)Gal(b1-4)[Fuc(a1-3)]GlcNAc(b1-6)[Gal(b1-3)]GalNAc
# Outline: as §1
# [51] = molecular target: Neu5Ac(a2-3)Gal(b1-4)[Fuc(a1-3)]GlcNAc(b1-6)[Neu5Ac(a2-3)Gal(b1-3)]GalNAc
# Outline: as §1
# [52] = molecular target: Neu5Ac(a2-3)Gal6S(b1-4)GlcNAc
# Outline: as §1
# [53] = molecular target: Neu5Ac(a2-8)Neu5Ac(a2-3)[GalNAc(b1-4)]Gal(b1-4)Glc
# Outline: as §1
# [54] = molecular target: Neu5Ac(a2-8)Neu5Ac(a2-8)Neu5Ac(a2-3)Gal(b1-4)Glc
# Outline: as §1
binder,measurement,setting,value
"AT3G44510(29) (Arabidopsis thaliana), F4J341 (protein) MEEHLQGRIKLHDGRYLAYKERGVPKDDAKFTIVLVHGFGSSKDMNFNVSQELVNEIGIYFVLYDRAGYGESDPNPKRSLKSEAYDVQELADGLEIGSRFYLIGISMGSYTVWSCLKHIPQRLAGVAMVAPVVNFRWPSIPKSLMPKDYRREVAKWSVWIANYFPGLLQWLVTQNMFSTTSMLEKNPVYFNDQDIEVLKHIKGFPMLTKEKLRERGVFGTLRSDFLVAFGDWDFDPADLPDPSLSGPEKGSSSVHIWQGYEDKVMPFQLQRCLCRKLPWIRYHEVPKGGHLIVHYDGICDAILKSLLLGEDLPMYKPKAVITEPA",glycan array binding signal (z-score),[1],0.123
same,glycan array binding signal (z-score),[2],0.203
same,glycan array binding signal (z-score),[3],-0.731
same,glycan array binding signal (z-score),[4],-0.381
same,glycan array binding signal (z-score),[5],-0.458
same,glycan array binding signal (z-score),[6],-0.951
same,glycan array binding signal (z-score),[7],3.33
same,glycan array binding signal (z-score),[8],2.08
same,glycan array binding signal (z-score),[9],-0.079
same,glycan array binding signal (z-score),[10],-0.123
same,glycan array binding signal (z-score),[11],-0.313
same,glycan array binding signal (z-score),[12],-0.818
same,glycan array binding signal (z-score),[13],6.03
same,glycan array binding signal (z-score),[14],-0.561
same,glycan array binding signal (z-score),[15],-0.538
same,glycan array binding signal (z-score),[16],2.52
same,glycan array binding signal (z-score),[17],7.13
same,glycan array binding signal (z-score),[18],3.6
same,glycan array binding signal (z-score),[19],-0.481
same,glycan array binding signal (z-score),[20],-0.484
same,glycan array binding signal (z-score),[21],-0.685
same,glycan array binding signal (z-score),[22],-0.378
same,glycan array binding signal (z-score),[23],-0.419
same,glycan array binding signal (z-score),[24],-0.121
same,glycan array binding signal (z-score),[25],-0.443
same,glycan array binding signal (z-score),[26],-0.519
same,glycan array binding signal (z-score),[27],-0.234
same,glycan array binding signal (z-score),[28],-0.476
same,glycan array binding signal (z-score),[29],3.41
same,glycan array binding signal (z-score),[30],-0.353
same,glycan array binding signal (z-score),[31],-0.421
same,glycan array binding signal (z-score),[32],9.27
same,glycan array binding signal (z-score),[33],-0.488
same,glycan array binding signal (z-score),[34],1.18
same,glycan array binding signal (z-score),[35],0.079
same,glycan array binding signal (z-score),[36],0.232
same,glycan array binding signal (z-score),[37],1.31
same,glycan array binding signal (z-score),[38],0.6
same,glycan array binding signal (z-score),[39],2.5
same,glycan array binding signal (z-score),[40],-0.613
same,glycan array binding signal (z-score),[41],-0.556
same,glycan array binding signal (z-score),[42],-0.723
same,glycan array binding signal (z-score),[43],2.04
same,glycan array binding signal (z-score),[44],-0.343
same,glycan array binding signal (z-score),[45],-0.706
same,glycan array binding signal (z-score),[46],0.419
same,glycan array binding signal (z-score),[47],-0.785
same,glycan array binding signal (z-score),[48],2.59
same,glycan array binding signal (z-score),[49],0.206
PP2A1 (Arabidopsis thaliana) (protein) MFRNQDSKYLIPVQKEAPPVTTLPMKASTVKSPHNCEAILRDADPPISLSSVNLSEQLRSGVFLKPKKQIKYWVDERNSNCFMLFAKNLSITWSDDVNYWTWFTEKESPNENVEAVGLKNVCWLDITGKFDTRNLTPGIVYEVVFKVKLEDPAYGWDTPVNLKLVLPNGKEKPQEKKVSLRELPRYKWVDVRVGEFVPEKSAAGEITFSMYEHAAGVWKKGLSLKGVAIRPKQHHHHHH,glycan array binding signal (z-score),[50],-0.268
same,glycan array binding signal (z-score),[51],-0.091
same,glycan array binding signal (z-score),[52],0.07
same,glycan array binding signal (z-score),[53],0.265
same,glycan array binding signal (z-score),[54],0.006
